Experimental data from ChEMBL document CHEMBL1961873, “Compounds: GSK PKIS; Assays: Nanosyn kinase panel” (2012).

How the values were obtained:
[1] = target: T1, Aurora kinase A (Homo sapiens) (UniProt O14965); settings: at 1 µM;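 note: values are mean percent inhibition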
T1 sequence (whole entry): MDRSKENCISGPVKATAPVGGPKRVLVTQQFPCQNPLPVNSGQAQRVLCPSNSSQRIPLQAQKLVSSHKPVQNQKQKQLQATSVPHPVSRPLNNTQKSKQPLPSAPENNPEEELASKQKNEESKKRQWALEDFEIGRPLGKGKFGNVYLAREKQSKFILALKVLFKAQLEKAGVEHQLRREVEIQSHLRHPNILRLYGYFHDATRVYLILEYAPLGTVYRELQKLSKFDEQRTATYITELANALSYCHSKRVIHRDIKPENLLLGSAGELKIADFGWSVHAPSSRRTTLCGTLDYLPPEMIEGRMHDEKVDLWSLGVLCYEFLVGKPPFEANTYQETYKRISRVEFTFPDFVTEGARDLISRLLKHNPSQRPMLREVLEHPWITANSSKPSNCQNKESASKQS

[2] = target: Aurora kinase B (Homo sapiens) (UniProt Q96GD4); settings: at 0.1 µM
[3] = target: Aurora kinase B (Homo sapiens) (UniProt Q96GD4); settings: at 1 µM
[4] = target: T2, Aurora kinase C (Homo sapiens) (UniProt Q9UQB9); settings: at 0.1 µM
T2 sequence (whole entry): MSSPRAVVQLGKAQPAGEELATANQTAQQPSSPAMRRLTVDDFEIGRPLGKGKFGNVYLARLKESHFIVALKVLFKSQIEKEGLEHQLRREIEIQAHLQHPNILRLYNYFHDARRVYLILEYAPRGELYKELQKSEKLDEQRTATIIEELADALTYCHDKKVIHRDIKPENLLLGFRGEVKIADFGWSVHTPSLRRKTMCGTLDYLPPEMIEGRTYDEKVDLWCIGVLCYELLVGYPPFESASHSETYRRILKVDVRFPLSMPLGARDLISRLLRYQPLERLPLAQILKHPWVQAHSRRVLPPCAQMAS

[5] = target: T2, Aurora kinase C (Homo sapiens); settings: at 1 µM
[6] = target: Serine/threonine-protein kinase 10 (Homo sapiens) (UniProt O94804); settings: at 0.1 µM
[7] = target: Serine/threonine-protein kinase 10 (Homo sapiens) (UniProt O94804); settings: at 1 µM
[8] = target: T3, Mitogen-activated protein kinase kinase kinase kinase 2 (Homo sapiens) (UniProt Q12851); settings: at 0.1 µM
T3 sequence (whole entry): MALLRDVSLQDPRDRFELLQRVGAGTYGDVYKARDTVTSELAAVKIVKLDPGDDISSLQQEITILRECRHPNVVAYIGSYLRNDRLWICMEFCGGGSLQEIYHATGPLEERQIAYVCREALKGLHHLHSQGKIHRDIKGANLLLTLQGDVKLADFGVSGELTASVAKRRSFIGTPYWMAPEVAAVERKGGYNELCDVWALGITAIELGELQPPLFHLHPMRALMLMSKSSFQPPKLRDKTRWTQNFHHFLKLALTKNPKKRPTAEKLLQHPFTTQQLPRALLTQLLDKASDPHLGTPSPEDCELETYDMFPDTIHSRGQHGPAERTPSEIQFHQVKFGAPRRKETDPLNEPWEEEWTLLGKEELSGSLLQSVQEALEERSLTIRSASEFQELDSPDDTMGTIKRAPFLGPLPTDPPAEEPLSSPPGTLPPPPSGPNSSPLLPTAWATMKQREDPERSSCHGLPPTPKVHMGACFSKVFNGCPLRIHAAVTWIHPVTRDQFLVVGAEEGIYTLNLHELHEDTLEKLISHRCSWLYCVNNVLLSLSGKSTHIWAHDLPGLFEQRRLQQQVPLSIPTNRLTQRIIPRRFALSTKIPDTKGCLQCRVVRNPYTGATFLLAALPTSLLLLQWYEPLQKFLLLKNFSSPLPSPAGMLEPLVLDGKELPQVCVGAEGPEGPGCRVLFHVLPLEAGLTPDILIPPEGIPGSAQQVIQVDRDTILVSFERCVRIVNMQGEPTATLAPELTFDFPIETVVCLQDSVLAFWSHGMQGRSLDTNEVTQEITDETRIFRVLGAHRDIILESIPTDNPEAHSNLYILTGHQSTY

[9] = target: T3, Mitogen-activated protein kinase kinase kinase kinase 2 (Homo sapiens); settings: at 1 µM
[10] = target: Mitogen-activated protein kinase kinase kinase kinase 4 (Homo sapiens) (UniProt O95819); settings: at 0.1 µM
Mitogen-activated protein kinase kinase kinase kinase 4 (Homo sapiens), sequence (O95819 2-1239 limits assumed): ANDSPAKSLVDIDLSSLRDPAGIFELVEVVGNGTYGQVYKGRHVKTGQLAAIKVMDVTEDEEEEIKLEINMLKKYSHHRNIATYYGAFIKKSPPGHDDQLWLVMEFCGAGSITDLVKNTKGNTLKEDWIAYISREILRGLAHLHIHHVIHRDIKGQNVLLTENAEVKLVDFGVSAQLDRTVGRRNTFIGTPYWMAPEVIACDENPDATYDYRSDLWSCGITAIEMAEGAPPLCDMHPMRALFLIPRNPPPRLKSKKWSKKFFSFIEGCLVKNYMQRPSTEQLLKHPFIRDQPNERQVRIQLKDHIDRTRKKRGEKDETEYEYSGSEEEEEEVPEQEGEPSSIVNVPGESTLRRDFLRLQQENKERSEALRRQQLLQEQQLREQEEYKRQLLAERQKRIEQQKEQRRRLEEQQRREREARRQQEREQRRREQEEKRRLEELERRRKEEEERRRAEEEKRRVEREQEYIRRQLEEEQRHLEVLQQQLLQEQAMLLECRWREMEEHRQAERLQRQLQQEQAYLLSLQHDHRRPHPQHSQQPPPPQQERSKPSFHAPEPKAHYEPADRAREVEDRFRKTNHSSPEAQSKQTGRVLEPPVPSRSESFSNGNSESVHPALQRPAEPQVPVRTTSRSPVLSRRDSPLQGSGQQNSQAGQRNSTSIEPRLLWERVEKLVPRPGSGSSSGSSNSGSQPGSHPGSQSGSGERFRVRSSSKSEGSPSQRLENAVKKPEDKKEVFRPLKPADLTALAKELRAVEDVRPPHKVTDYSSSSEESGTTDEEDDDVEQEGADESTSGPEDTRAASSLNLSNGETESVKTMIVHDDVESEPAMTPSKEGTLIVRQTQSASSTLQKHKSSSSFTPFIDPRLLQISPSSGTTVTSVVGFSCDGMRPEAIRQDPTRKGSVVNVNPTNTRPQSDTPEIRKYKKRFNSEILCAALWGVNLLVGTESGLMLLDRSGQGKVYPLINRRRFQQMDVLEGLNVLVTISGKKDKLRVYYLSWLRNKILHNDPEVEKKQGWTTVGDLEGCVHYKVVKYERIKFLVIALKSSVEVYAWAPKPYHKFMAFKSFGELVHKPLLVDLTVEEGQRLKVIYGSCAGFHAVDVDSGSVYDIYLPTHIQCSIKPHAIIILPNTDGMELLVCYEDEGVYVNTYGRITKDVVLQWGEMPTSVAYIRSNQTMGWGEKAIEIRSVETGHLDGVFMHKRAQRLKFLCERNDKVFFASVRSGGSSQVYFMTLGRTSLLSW

Serine/threonine-protein kinase 10 (Homo sapiens), sequence (O94804 whole entry, looked up): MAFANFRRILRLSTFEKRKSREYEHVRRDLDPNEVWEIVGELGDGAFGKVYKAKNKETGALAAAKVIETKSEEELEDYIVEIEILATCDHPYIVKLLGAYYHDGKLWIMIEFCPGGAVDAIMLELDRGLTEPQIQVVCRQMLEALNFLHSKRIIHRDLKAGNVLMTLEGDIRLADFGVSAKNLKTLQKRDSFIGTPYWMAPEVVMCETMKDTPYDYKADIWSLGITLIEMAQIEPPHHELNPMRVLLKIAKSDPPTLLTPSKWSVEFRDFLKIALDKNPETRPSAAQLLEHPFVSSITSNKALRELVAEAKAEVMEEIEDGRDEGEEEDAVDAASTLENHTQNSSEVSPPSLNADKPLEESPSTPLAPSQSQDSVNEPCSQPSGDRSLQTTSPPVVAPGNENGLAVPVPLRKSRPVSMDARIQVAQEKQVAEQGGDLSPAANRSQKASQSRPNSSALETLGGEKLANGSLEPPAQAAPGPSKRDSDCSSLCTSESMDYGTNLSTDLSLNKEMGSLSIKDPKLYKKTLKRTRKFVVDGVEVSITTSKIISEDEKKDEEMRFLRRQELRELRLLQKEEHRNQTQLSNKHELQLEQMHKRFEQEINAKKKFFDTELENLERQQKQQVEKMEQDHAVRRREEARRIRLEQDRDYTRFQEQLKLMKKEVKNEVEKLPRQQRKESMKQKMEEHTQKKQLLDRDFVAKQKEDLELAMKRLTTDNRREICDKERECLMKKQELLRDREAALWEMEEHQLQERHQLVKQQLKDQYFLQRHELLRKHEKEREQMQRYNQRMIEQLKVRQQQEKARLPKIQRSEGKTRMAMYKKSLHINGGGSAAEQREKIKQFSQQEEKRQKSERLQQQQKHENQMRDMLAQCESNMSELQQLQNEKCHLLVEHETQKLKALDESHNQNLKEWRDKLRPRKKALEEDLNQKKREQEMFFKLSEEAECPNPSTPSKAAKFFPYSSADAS
Aurora kinase B (Homo sapiens), sequence (Q96GD4 whole entry): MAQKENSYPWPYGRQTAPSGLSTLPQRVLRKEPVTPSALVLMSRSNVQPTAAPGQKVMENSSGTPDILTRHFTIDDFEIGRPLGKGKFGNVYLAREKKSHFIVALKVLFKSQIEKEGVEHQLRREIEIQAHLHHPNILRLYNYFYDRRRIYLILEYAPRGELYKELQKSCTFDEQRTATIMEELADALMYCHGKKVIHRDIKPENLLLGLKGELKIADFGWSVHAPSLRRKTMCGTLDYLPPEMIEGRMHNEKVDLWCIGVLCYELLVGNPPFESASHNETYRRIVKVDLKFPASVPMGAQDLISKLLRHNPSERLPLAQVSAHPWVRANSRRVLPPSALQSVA

Structure (SMILES) | inhibition [1] | inhibition [2] | inhibition [3] | inhibition [4] | inhibition [5] | inhibition [6] | inhibition [7] | inhibition [8] | inhibition [9] | inhibition [10]
[O-][S+]1CCN(Cc2ccc(-c3ccc4ncnc(Nc5ccc(OCc6ccccc6)c(F)c5)c4c3)o2)CC1 | 5.78% | 1.65% | 4.29% | 0.94% | 7.34% | 2.71% | 6.62% | 0.36% | 1.57% | 3.5%
Cc1ccc(C(=O)NC2CCCCC2)cc1-c1ccc(C(=O)NCC2CC2)cc1 | 4.4% | 3.05% | 7.57% | 2.71% | 14% | 7.27% | 6.5% | 2.78% | 2.05% | 2.48%
Cc1nn(C)c2cc(N(C)c3ccnc(Nc4cccc(S(N)(=O)=O)c4)n3)ccc12 | 89.8% | 7.86% | 47.5% | 13.3% | 93% | 13.3% | 51.4% | 7.42% | 30.9% | 53.7%
NS(=O)(=O)c1ccc(N/N=C2\C(=O)Nc3ccc(C(=O)NCCc4c[nH]cn4)cc32)cc1 | 41.2% | 6% | 26.8% | 3.9% | 31.5% | 3.71% | 8.99% | 1.62% | 6.59% | 10.5%
Nc1ncnc2occ(-c3ccc(NC(=O)Nc4cc(C(F)(F)F)cc(C(F)(F)F)c4)cc3)c12 | 46% | 10.6% | 44.5% | 1.5% | 79.7% | 9.76% | 29% | 15.7% | 48.9% | 2.54%
CCCN1CCC=C(c2ccc(Nc3nc(Nc4ccccc4C(N)=O)c4cc[nH]c4n3)c(C)c2)C1 | 32.6% | 5.03% | 12.8% | 1.85% | 13.7% | 8.52% | 14.9% | 6.05% | 35.5% | 19.2%
NC(=O)c1cccc(Nc2nccc(Nc3cccc4[nH]ncc34)n2)c1 | 96.8% | 24.5% | 73.7% | 39.2% | 100% | -1.55% | 31.9% | 2.55% | 24.3% | 2.67%
O=C(Nc1n[nH]c2nc(-c3ccco3)c(Br)cc12)C1CC1 | 45.6% | 5.16% | 14.5% | 2.71% | 29.4% | 6.48% | 11.3% | -0.14% | 2.51% | 4.76%
CCn1c(-c2nonc2N)nc2c(N3CCCC3)nccc21 | 2.53% | -1.12% | 5.43% | 0.17% | -2.42% | -0.24% | 2.42% | 1.22% | 4.2% | 0.97%
COc1ccc(-c2ccncc2)cc1C(N)=O | 4.17% | 5.11% | 7.24% | 1.6% | 5.22% | 8.76% | 12.9% | 0.72% | 3.34% | 4.28%
O=C1NC(=O)C(c2cccc(Cl)c2)=C1Nc1ccc(O)c(Cl)c1 | 11.1% | 1.17% | 6.09% | 1.02% | 13.1% | 6.26% | 46.3% | 4% | 21.3% | 1.83%
CC(C)=Cc1cccc2c1/C(=N/Nc1ccc(S(N)(=O)=O)cc1)C(=O)N2 | 93.1% | 8.72% | 45% | 5.14% | 65.6% | 1.18% | 10.2% | 1.89% | 6.11% | 3.27%
CCn1c(-c2nonc2N)nc2cncc(C(=O)N3CCNCC3)c21 | 2.9% | 3.66% | 4.51% | -0.51% | 1.12% | 10.8% | 8.24% | 1.51% | 2.14% | 3.11%
COc1ccc(COc2ccc(Cc3cnc(N)nc3N)cc2OC)cc1 | 2.3% | 3.53% | 4.95% | 2.97% | 16.2% | 5.28% | 7.31% | 3.72% | 3.99% | 0.34%
Cc1cc(O)cc(C)c1/C=C/c1cncc(-c2nn[nH]n2)c1 | -0.41% | -2.87% | 1.12% | -3.31% | -0.15% | 5.3% | 39.7% | 1.25% | 5.33% | 8.4%
CS(=O)(=O)CCN(CC#N)Cc1ccc(-c2ccc3ncnc(Nc4ccc(OCc5cccc(F)c5)c(Cl)c4)c3c2)o1 | -0.17% | -3.61% | 0.96% | -4.78% | 1.4% | 3.25% | 7.32% | -0.14% | -0.7% | 3.8%
Nc1nc(-c2ccccn2)c(-c2ccc3ncccc3n2)s1 | 9.43% | 1.61% | 8.29% | 2.42% |  | 2.91% | 5.82% | 0.08% | 2.92% | 5.35%

Structure (SMILES) | inhibition [1] | inhibition [2] | inhibition [3] | inhibition [4] | inhibition [5] | inhibition [6] | inhibition [7] | inhibition [8] | inhibition [9] | inhibition [10]
CCN1CCC(CC(=O)Nc2n[nH]c3nc(-c4cccs4)c(Br)cc23)CC1 | 0.27% | -0.51% | 3.7% | -1.4% | -3.08% | -1.57% | 1.93% | 0.32% | 2.2% | 0.23%
c1cnn2ncc(-c3ccnc(Nc4ccc5c(c4)OCCO5)n3)c2c1 | 85.5% | 14.4% | 65.2% | 18.8% | 96.8% | 5.98% | 23.8% | 13.6% | 56.5% | 11.3%
CCn1c(-c2nonc2N)nc2c(C#CC(C)(C)O)nc(OC[C@@H](N)c3ccccc3)cc21 | 11.7% | 2.1% | 7.36% | 4.3% | -0.02% | -0.81% | 7.62% | 0.61% | 8.96% | 1.21%
COc1cc(C=NNc2ncnc3c2cnn3-c2ccccc2)ccc1O | 94% | 11.5% | 56.8% | 9.9% | 88.3% | 5.58% | 26.1% | 4.63% | 19.3% | 28.1%
COc1cccc(-n2ncc3c(N/N=C/c4cccc(F)c4)ncnc32)c1 | 16.9% | -1% | 7.83% | -2.12% | 1.75% | 3.91% | 11.8% | 1.55% | 4.59% | 7.45%
O=C1NC(=O)C(N2CCc3ccccc32)=C1c1ccc(Cl)cc1 | 15.5% | 5.02% | 13.8% | 3.07% | 15.9% | 7.48% | 8.68% | 1.87% | 6.3% | 4.26%
COc1cc2ncn(-c3cc(O[C@H](C)c4ccccc4Cl)c(C(N)=O)s3)c2cc1OC | 30.1% | 8.7% | 37.9% | 4.62% | 50.7% | 99.3% | 88% | 13.6% | 47.4% | 4.5%
COc1ccccc1Nc1ncc(-c2ccccc2)o1 | 8.83% | 4.39% | 11.1% | 3.63% | 12.5% | 8.13% | 8.47% | -0.05% | 4.63% | 6.79%
O=C1NC(=O)C(c2ccc(Cl)cc2)=C1Nc1ccc(Cl)c(C(=O)O)c1 | 4.76% | -0.14% | 2.81% | -1.78% | -3.59% | -1.94% | -1.03% | 0.42% | 2.85% | -1.56%
CN1CCC(C(=O)Nc2n[nH]c3nnc(-c4ccccc4)cc23)CC1 | 8.78% | 3.81% | 9.47% | 4.39% | -2.07% | 8.49% | 9.99% | 0.73% | 3.35% | 6.6%
Cn1cc(C=C2C(=O)Nc3cccnc32)c2ccccc21 | 57% | 7.66% | 55.1% | 5.21% | 62.6% | 3.81% | 12% | 2.96% | 17.9% | 6.66%
COC(=O)Nc1nc2cc(Oc3cccc(NC(=O)Nc4cc(C(F)(F)F)ccc4F)c3)ccc2[nH]1 | 1.22% | -1.59% | -0.29% | 0.03% | 4.29% | 4.04% | 12.5% | 1.34% | 3.06% | 3.21%
CN(C)c1cc2c(Nc3ccc4nc(Cc5ccccc5)[nH]c4c3)ncnc2cn1 | 11.5% | 6.09% | 27.4% | 5.94% | 40.3% | 6.78% | 14.4% | 1.35% | 2.07% | 7.88%
CNC(=O)c1cncc(/C=C/c2c(Cl)cccc2Cl)c1 | 0.47% | -2.93% | 2.43% | -4.44% | 0.68% | 6.82% | 10.6% | 1.03% | 2.47% | 8.94%
Fc1cccc(COc2ccc(Nc3ncnc4sc(-c5cccs5)cc34)cc2Cl)c1 | 2.05% | 1.14% | 6.42% | 1.7% | 7.89% | 2.84% | 4.63% | -0.64% | 1.65% | 1.29%
CCn1c(-c2nonc2N)nc2cnc(Oc3cccc(NC(=O)c4ccc(OCCN5CCOCC5)cc4)c3)cc21 | 43% | 2.17% | 8.22% | 1.52% | 4.33% | 3.13% | 9.94% | 0.13% | -1.08% | 6.11%
Cc1ccc(NC(=O)c2ccnc(N3CCCC3)c2)cc1-c1ccc(C(=O)NCC2CC2)cc1 | 4.67% | 1.95% | 6.5% | -0.41% | 7.12% | 3.49% | 7.84% | 3.82% | 13.5% | 10%
